Data taken from PubChem BioAssay (EPA / NIEHS).
Values joined by “and” are separate entries in the source; they are usually repeats but may differ in a detail not shown here. Equal values may be shown once. The source holds several records for some structures; these can differ, active in one and inactive in another. Active and inactive are the calls of the source. The calls were made as follows: active = hit-call score of the fitted dose curve at least 0.9, where 1 is the maximum; inconclusive = response in the unintended direction; inactive = score below 0.9.

The molecules below were run against Estrogen receptor beta (Homo sapiens) (UniProt Q92731) (assay: OT_ER_ERbERb_1440: Odyssey Thera (OT) 24-hour HEK293T Protein-Complementation Assay for Estrogen Receptor-beta/-beta Homodimer (AID 2283380);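 also: scored as signal increase over DMSO baseline for both agonists and antagonists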).
Experimental: OT_ER_ERbERb_1440 is a cell-based assay that uses HEK293T, a human kidney cell line, with measurements taken at 24 hours after chemical dosing in a 384-well plate.OT_ER_ERbERb_1440 is one of one assay component(s) measured or calculated from the OT_ER_ERbERb_1440 assay. It is designed to make measurements of protein fragment complementation, a form of binding reporter, as detected with fluorescence intensity signals by Protein-fragment Complementation technology.Data from the assay component OT_ER_ERbERb_1440 was analyzed into 1 assay endpoint. This assay endpoint, OT_ER_ERbERb_1440, was analyzed in the positive analysis fitting direction relative to DMSO as the negative control and baseline of activity. Using a type of binding reporter, measures of receptor for gain-of-signal activity can be used to understand the binding at the pathway-level as they relate to the gene ESR2. Furthermore, this assay endpoint can be referred to as a primary readout, because the performed assay has only produced 1 assay endpoint. To generalize the intended target to other relatable targets, this assay endpoint is annotated to the nuclear receptor intended target family, where the subfamily is steroidal.
Protein-fragment complementation assay, or PCA, is a method for the identification and quantification of protein-protein interactions. In the PCA, the proteins of interest ("bait" and "prey") are each covalently linked to fragments of a third protein (e.g. DHFR, which acts as a "reporter"). Interaction between the bait and the prey proteins brings the fragments of the reporter protein in close proximity to allow them to form a functional reporter protein whose activity can be measured. The OT ER beta / ER beta assay is a homodimer PCA of the ligand binding domain (LBD; amino acids 310-547) of human ER beta stably expressed in HEK293T cells. […] Cells are fixed in 4 percent formaldehyde and stained with Draq5 (BioStatus) to identify cells prior to signal detection. Fluorescent signal in the basal state of the assay is very low and is primarily punctuate and cytoplasmic. Modulation of this assay is quantified as an increase in mean fluorescence intensity in the nucleus (for agonists) or in the nucleus and cytoplasm (antagonists) relative to vehicle controls, and can be quantified on a high content imaging device or a laser scanning cytometer. The latter instrument is favored for this assay because of the rapid mode of data acquisition, the ability to acquire data from the entire cell population in a well (as opposed to a fraction of the well on the high content devices) and the larger dynamic range typically achieved with this instrument. To assess sensitivity of the ER beta/ER beta LBD assay to ligand, cells were treated with the ER agonist 17- beta-estradiol (E2) in 10-point concentration- response format for 24 hours and monitored response on a laser scanning plate cytometer (Acumen eX3; TTP Lab Tech).

Chain of Estrogen receptor beta (Homo sapiens) (Q92731 whole entry, looked up, the tested form may be a part): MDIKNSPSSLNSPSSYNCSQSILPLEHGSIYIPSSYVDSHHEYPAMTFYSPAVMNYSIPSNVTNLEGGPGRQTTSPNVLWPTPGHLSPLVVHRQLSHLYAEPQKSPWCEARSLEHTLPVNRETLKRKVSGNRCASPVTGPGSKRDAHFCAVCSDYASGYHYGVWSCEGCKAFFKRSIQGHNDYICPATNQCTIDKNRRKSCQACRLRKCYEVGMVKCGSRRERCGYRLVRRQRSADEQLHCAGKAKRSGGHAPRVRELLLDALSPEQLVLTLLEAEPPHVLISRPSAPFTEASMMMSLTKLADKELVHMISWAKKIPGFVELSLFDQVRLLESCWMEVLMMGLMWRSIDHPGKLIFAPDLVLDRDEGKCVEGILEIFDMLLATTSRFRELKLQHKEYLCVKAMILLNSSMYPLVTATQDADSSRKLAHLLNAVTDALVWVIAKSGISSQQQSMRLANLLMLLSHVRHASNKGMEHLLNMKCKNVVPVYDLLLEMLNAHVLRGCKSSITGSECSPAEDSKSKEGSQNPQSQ

Row | Compound | outcome | AC50
1 | CCC(C)OC(=O)N1CCCCC1CCO (centres undefined) | inactive | 
2 | C=CCOC(Cn1ccnc1)c1ccc(Cl)cc1Cl (centres undefined) |  | 60.6 µM (active)
3 | CCCCOC(=O)[C@@H](C)Oc1ccc(Oc2ccc(C(F)(F)F)cn2)cc1 | inactive | 
4 | CC(C)(C)[C@@H](O)[C@@H](Cc1ccc(Cl)cc1)n1cncn1 | inactive | 
5 | CC(=O)S[C@@H]1CC2=CC(=O)CC[C@]2(C)[C@H]2CC[C@@]3(C)[C@@H](CC[C@@]34CCC(=O)O4)[C@H]12 | inactive | 
6 | CCCCCCC(C)OC(=O)COc1nc(F)c(Cl)c(N)c1Cl (centres undefined) |  | 72.8 µM (active)
7 | C[C@]12C[C@H](O)[C@H]3[C@@H](CCC4=CC(=O)CC[C@@]43C)[C@@H]1CC[C@@H]2C(=O)CO | inactive | 
8 | CC(=O)[C@H]1CC[C@H]2[C@@H]3CCC4=CC(=O)CC[C@]4(C)[C@H]3CC[C@]12C | inactive | 
9 | COC(=O)CSc1cc(N=c2sc(=O)n3n2CCCC3)c(F)cc1Cl | inactive | 
10 | O=C(O)C1(C(=O)Nc2ccc(Cl)cc2Cl)CC1 | inactive | 
11 | CC(C)CCCCCCc1ccc(O)cc1 |  | 1.2 µM (active) and 1.06 µM (active) and 1.25 µM (active)
12 | O=C(Nc1ccc([N+](=O)[O-])cc1Cl)c1cc(Cl)ccc1O | inactive | 
13 | CCCCCOC(=O)COc1cc(N2C(=O)C3=C(CCCC3)C2=O)c(F)cc1Cl | inactive | 
14 | C#CCOC(=O)[C@@H](C)Oc1ccc(Oc2ncc(Cl)cc2F)cc1 | inactive | 
15 | c1ccc2[nH]c(-c3cscn3)nc2c1 | inactive | 
16 | S=C(S)NCCNC(=S)S.[Mn+2].[S-]C([S-])=NCCN=C([S-])[S-].[Zn+2] | inactive | 
17 | COc1c(Cl)ccc(Cl)c1C(=O)O | inactive | 
18 | CCOC(=O)c1ccc(O)cc1 | inactive | 28.6 µM (active) and 25.9 µM (active) and 32.9 µM (active)
19 | CCNc1nc(N)nc(Cl)n1 | inactive | 

Row | Compound | outcome | AC50
20 | CCN(CC)C(=O)c1cccc(C)c1 | inactive | 
21 | COC(=O)c1ccc(I)cc1S(=O)(=O)NC(=O)Nc1nc(C)nc(OC)n1 | inactive | 
22 | COC(=O)c1ccccc1C(=O)O | inactive | 
23 | O=C(c1ccc(O)cc1O)c1ccc(O)cc1O |  | 2.09 µM (active) and 2.02 µM (active) and 2.21 µM (active)
24 | CCSC(=O)N(CC(C)C)CC(C)C | inactive | 
25 | CCN(Cc1c(F)cccc1Cl)c1c([N+](=O)[O-])cc(C(F)(F)F)cc1[N+](=O)[O-] | inactive | 
26 | CCCCC(CC)COC(=O)c1ccccc1C(=O)O (centres undefined) | inactive | 
27 | CCCCC(CC)CN1C(=O)C2C3C=CC(C3)C2C1=O (centres undefined) | inactive | 
28 | S=C([S-])NCCNC(=S)[S-].[Mn+2] | inactive | 
29 | CCOC(=O)COc1cc(-n2ncc(C(F)(F)F)c(C)c2=O)c(F)cc1Cl | inactive | 
30 | CCCOC(=O)c1ccc(C(=O)OCCC)nc1 | inactive | 
31 | Cc1nn(C)c(Oc2ccccc2)c1C=NOCc1ccc(C(=O)OC(C)(C)C)cc1 | inactive | 
32 | CCOC(=O)C(C)Oc1ccc(Oc2nc3ccc(Cl)cc3o2)cc1 (centres undefined) | inactive | 
33 | CCCN(CCC)c1c([N+](=O)[O-])cc(C(F)(F)F)c(N)c1[N+](=O)[O-] | inactive | 
34 | CCCCOCCOCCOCc1cc2c(cc1CCC)OCO2 | inactive | 
35 | c1ccc(Nc2ccccc2)cc1 | inactive | 
36 | CCCN(CCC)C(=O)SCC | inactive | 
37 | CCCCOC(=O)C(C)Oc1ccc(Oc2ccc(C(F)(F)F)cn2)cc1 (centres undefined) | inactive | 
38 | N#CSCSc1nc2ccccc2s1 | inactive | 
